Inconclusive results are not listed. Calls of active or inactive are those of the source. Cut-off read from the data, not from the text of the source, unless noted: active = inhibition above about 30%; inactive = the rest.
Assays:
[1] = Her2 expression decrease, cell viability multiplex – SKBR3 breast tumor cells, AlphaScreen, ATP viability, primary screen (AID 461;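 active = Her2 level under about 52% in both replicate screens, with viability over 70% of control, limit read from the data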;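 for Her2 level: lower value means less Her2 protein in the cells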;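 for viability: percent of carrier control wells set as 100% viability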); settings: SKBR3 Her2 protein level, 18-24 h, measured here: SKBR3 viability, ATP luminescence, at 10 µM
[2] = target: Receptor tyrosine-protein kinase erbB-2 (Homo sapiens) (UniProt P04626); experiment: as above; settings: 18-24 h, at 10 µM, stronger effect = lower value
[3] = reduced viability of SK-BR-3 breast cancer cells – cell-based, 24 h, human, pilot screen (AID 572;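 active = viability at or below 10% of carrier control in both of two separate runs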;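 note: compound exposure lasted between 18 and 24 h rather than exactly 24 h; 100% = carrier-treated control wells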); settings: SK-BR-3 viability, CellTiter-Glo luminescence, at 10 µM, stronger effect = lower value
[4] = H69AR cell proliferation blockers – human, duplicate replicates, primary screen (AID 580;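 active = viability at or under a set limit in both replicates, limit being median viability minus 3 SD, cut at about 48% in these data, passing the limit was not always enough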;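 note: 100% = mean luminescence of untreated wells and 0% = no signal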); settings: H69AR lung tumor cells viability, ATP luminescence, 72 h; at 10 µM; stronger effect = lower value
[5] = MRP1 drug-resistance reversers in H69AR cells – cell-based, doxorubicin co-treatment, pilot screen (AID 601;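 active = viability loss from added drug above about 55%, and viability with drug at most 40%, in both replicates, limit read from the data, passing the limit was not always enough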); settings: CellTiter-Glo, 72 h, at 10 µM; for differential viability (reversal): stronger effect = higher value
[6] = yeast transport mutant growth inhibition pilot in 384-well plates, post-Golgi transport modulator project (AID 636; in the data active = inhibition above about 31%); settings: absorbance 615 nm, about 18 h, stronger effect = higher value
[7] = growth suppression of yeast trafficking mutant, preliminary HTS, modulators of trafficking downstream of Golgi apparatus project, 1536-format plate, OD 615 nm (AID 637); settings: yeast transport mutant growth, absorbance 615 nm, 18 h; stronger effect = higher value
[8] = S. cerevisiae growth inhibition in permissive medium (OD615), pilot counter-assay for S. cerevisiae lifespan shortening project, permissive growth control (AID 705;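 active = growth inhibition above 25% in both replicates, a cutoff set 3 SD above the mean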); settings: OD615, 24 h, at 10 µM, stronger effect = higher value
[9] = S. cerevisiae growth inhibition in restrictive medium, OD615, pilot screen, restrictive growth control, yeast lifespan reduction project (AID 706;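 active = growth inhibition above a set limit, 3 SD over mean compound inhibition, in both replicates, cut at about 43% in these data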;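 note: modified DeaD lifespan yeast strain shifted to restrictive glucose medium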); settings: OD615, 48 h, at 10 µM, stronger effect = higher value
[10] = doxorubicin toxicity protection in MRP-1 cells – H69AR cells, CellTiter-Glo, duplicate, MRP-1 activator project, pilot screen (AID 807;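 active = viability increase at or above a cutoff of the median across tested compounds plus 3 SD, cut at about 8.5% in these data, passing the limit was not always enough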;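 note: compound pretreatment 18-22 h then 72 h combined with doxorubicin; 0% = doxorubicin alone and 100% = vehicle without doxorubicin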); settings: H69AR viability with doxorubicin, CellTiter-Glo luminescence; at 10 µM; stronger effect = higher value
[11] = viability of HCT116 without oncogenic beta-catenin – human colon tumor cells, pilot screen (AID 823;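 active = cell viability at or below a set limit in both duplicate runs, the limit being the all-compound median minus 4 SD, cut at about 23% in these data, passing the limit was not always enough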;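 note: 0% = wells killed by 20 µM Hyamine and 100% = untreated DMSO cell wells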); settings: HCT116 beta-catenin knockout viability, CellTiter-Glo, 60 h; at 10 µM; stronger effect = lower value
[12] = viability of PTEN-null HCT116 cells – cell-based, HCT116 clonal line, CellTiter-Glo, pilot screen (AID 824;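 active = viability at or below 27.92% in each of two runs, the all-compound median minus 4 SD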;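 note: 0% = 20 µM Hyamine control and 100% = vehicle cell control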); settings: HCT116 PTEN-deleted viability, 60 h, at 10 µM, stronger effect = lower value
[13] = RAM pathway blockade in budding yeast – dse1pr::URA3 reporter, 5-FOA selection, pilot screen (AID 869;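 active = inhibition over a set limit, the all-compound mean plus 3 SD, in both replicate runs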;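 note: 0% = DMSO wells with no growth and 100% = 10 µM 1-NA-PP1 with full growth; RAM network block rescues cells from 5-FOA so hits raise OD615 growth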); settings: S. cerevisiae dse1pr::URA3 5-FOA growth, OD615, 2 d; at 10 µM; stronger effect = higher value; strain carries analog-sensitive mutant Cbk1 kinase
[14] = RAM signaling pathway blockade in yeast – S. cerevisiae, Pdr1DBD-CYC8 efflux-inhibited sensitized strain, primary screen (AID 1298;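 active = RAM network inhibition above 8.4% in each of two replicates, 3 SD over the compound average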;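 note: 0% = DMSO untreated cells without growth and 100% = 10 µM 1-NA-PP1 full growth; higher means more yeast growth rescued from 5-FOA killing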); settings: S. cerevisiae cbk1-as DSE1-URA3 strain, 5-FOA growth OD615, 2 d; at 50 µM; stronger effect = higher value
[15] = HUVEC growth inhibition – cell-based, human, primary screen (AID 575;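 active = viability at or below 30% in both replicate assays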;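 note: 100% = median of untreated cell wells with 0.1% DMSO on each plate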); settings: HUVEC proliferation, CellTiter-Glo luminescence, 72 h; at 10 µM; stronger effect = lower value
[16] = H69AR cells + 2 uM doxorubicin, measured here: viability with 2 uM doxorubicin, stronger effect = lower value
[17] = H69AR cells, compound alone cytotoxicity

Sequence of Receptor tyrosine-protein kinase erbB-2 (Homo sapiens) (P04626 whole entry, looked up): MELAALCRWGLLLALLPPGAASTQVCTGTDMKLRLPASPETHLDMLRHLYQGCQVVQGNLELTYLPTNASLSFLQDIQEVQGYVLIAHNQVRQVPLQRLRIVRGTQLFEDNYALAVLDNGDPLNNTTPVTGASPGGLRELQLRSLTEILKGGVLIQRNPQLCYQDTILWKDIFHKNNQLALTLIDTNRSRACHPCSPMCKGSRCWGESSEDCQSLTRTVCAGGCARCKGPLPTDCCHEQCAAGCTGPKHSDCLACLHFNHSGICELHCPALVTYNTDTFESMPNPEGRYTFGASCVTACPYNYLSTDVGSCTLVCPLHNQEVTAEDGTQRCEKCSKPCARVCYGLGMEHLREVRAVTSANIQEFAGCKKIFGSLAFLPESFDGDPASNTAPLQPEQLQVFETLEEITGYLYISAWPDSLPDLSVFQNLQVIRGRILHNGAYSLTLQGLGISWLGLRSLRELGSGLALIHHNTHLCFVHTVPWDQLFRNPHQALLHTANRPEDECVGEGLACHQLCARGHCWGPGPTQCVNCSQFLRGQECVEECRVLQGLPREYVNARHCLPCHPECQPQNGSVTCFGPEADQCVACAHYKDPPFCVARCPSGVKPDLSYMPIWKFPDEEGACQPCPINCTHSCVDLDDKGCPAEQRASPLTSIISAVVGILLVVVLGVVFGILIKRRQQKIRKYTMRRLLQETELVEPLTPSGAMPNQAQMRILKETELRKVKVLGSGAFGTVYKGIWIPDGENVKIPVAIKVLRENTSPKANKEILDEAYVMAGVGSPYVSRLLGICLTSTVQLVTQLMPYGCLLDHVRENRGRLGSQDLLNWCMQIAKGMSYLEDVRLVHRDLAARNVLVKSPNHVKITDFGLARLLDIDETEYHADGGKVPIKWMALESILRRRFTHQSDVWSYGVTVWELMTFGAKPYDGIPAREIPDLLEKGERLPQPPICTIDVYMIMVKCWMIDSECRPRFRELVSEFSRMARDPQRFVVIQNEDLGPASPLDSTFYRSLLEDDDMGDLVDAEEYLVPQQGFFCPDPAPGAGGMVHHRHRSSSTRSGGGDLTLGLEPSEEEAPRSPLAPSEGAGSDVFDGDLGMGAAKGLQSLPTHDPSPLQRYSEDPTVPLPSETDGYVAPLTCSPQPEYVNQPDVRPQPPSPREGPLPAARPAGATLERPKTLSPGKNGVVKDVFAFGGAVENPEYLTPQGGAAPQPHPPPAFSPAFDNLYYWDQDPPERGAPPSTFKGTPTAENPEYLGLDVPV

CCOC(=O)CSC1=C(C#N)C(c2ccc(C)o2)CC(=O)N1 (configuration not stated)
98.5%: viability [1]
26.6%: viability [5, 17]
active: viability [4] 26.6% | viability [11] 13.7% | viability [12] 14.7%
inactive: Her2 level [2] 83.5% | viability [3] 98.5% | differential viability (reversal) ([5]; H69AR cells + 2 uM doxorubicin) -21.3% | inhibition [6] -4.4% | inhibition [7] -0.66% | growth inhibition [8] -8.58% | growth inhibition [9] 7.01% | viability increase [10] -5.31% | inhibition [13] 1.17% | RAM network inhibition [14] 0.15%
47.9%: viability [5, 16]

C/C=C/CSc1nc2c(c(=O)[nH]c(=O)n2C)n1Cc1ccc(C)cc1
102%: viability [1]
35.5%: viability [5, 17]
58.2%: viability [5, 16]
inactive: Her2 level [2] 98.5% | viability [3] 102% | differential viability (reversal) ([5]; H69AR cells + 2 uM doxorubicin) -22.7% | inhibition [6] -1.6% | inhibition [7] -0.49% | growth inhibition [8] 0.005% | growth inhibition [9] 1.29% | viability increase [10] -4.39% | viability [11] 84.4% | viability [12] 69.3% | inhibition [13] 1.98% | RAM network inhibition [14] 2.77%
active: viability [4] 35.5%

Cn1c(=O)oc2cc(S(=O)(=O)N3CCN(c4ccccn4)CC3)ccc21
inactive: Her2 level [2] 91.5% | viability [3] 88.5% | viability [4] 73.8% | differential viability (reversal) ([5]; H69AR cells + 2 uM doxorubicin) 0.275% | inhibition [6] 0.26% | inhibition [7] -3.67% | growth inhibition [8] -8.03% | growth inhibition [9] -3.75% | viability increase [10] -5.33% | viability [11] 66% | viability [12] 69.4% | inhibition [13] 1.97% | RAM network inhibition [14] 5.16%
73.8%: viability [5, 17]
88.5%: viability [1]
73.5%: viability [5, 16]

CCOc1ccccc1NC(=O)C1CCCN(S(=O)(=O)c2cccc3cccnc23)C1 (configuration not stated)
78.1%: viability [5, 17]
108%: viability [1]
inactive: Her2 level [2] 94.5% | viability [3] 108% | viability [4] 78.1% | differential viability (reversal) ([5]; H69AR cells + 2 uM doxorubicin) -11.7% | inhibition [6] -6.13% | inhibition [7] 1.67% | growth inhibition [8] -4.4% | growth inhibition [9] -21% | viability increase [10] -3.58% | viability [11] 76.2% | viability [12] 71.9% | inhibition [13] 1.14% | RAM network inhibition [14] 4.95%
89.8%: viability [5, 16]

Cc1cc(C)n2c(SCC(=O)Nc3cc(C)on3)nnc2n1
101%: viability [5, 17]
79.2%: viability [5, 16]
inactive: viability [3] 91.5% | viability [15] 104% | viability [4] 101% | differential viability (reversal) ([5]; H69AR cells + 2 uM doxorubicin) 21.3% | inhibition [6] -4.19% | inhibition [7] 5.71% | growth inhibition [8] -7.78% | growth inhibition [9] -16.6% | viability increase [10] 1.73% | viability [11] 102% | viability [12] 97.2% | inhibition [13] 1.88% | RAM network inhibition [14] 3.63%

Cc1ccccc1Cn1nc(C)c(NC(=O)c2noc3c2CCc2ccccc2-3)c1C
84.4%: viability [5, 16]
active: viability increase [10] 10.6%
98.4%: viability [5, 17]
inactive: Her2 level [2] 61% | viability [3] 126% | viability [4] 98.4% | differential viability (reversal) ([5]; H69AR cells + 2 uM doxorubicin) 14% | inhibition [6] 5.77% | inhibition [7] -2.17% | growth inhibition [8] -6.68% | growth inhibition [9] 1.82% | viability [11] 79.5% | viability [12] 85.2% | inhibition [13] 1.23% | RAM network inhibition [14] 6.54%
126%: viability [1]

COc1ccccc1S(=O)(=O)Cc1ccc(C(=O)NCCN2CCCCCC2)o1
71%: viability [1]
102%: viability [5, 17]
inactive: Her2 level [2] 102% | viability [15] 97.5% | viability [4] 102% | differential viability (reversal) ([5]; H69AR cells + 2 uM doxorubicin) 11.8% | inhibition [6] -0.9% | inhibition [7] -1.33% | growth inhibition [8] 2.4% | growth inhibition [9] -14.5% | viability increase [10] -2.82% | viability [11] 104% | viability [12] 104% | inhibition [13] 1.38% | RAM network inhibition [14] 7.66%
90%: viability [5, 16]

Cc1cc(C)c2c(=O)n(CC(=O)NCCCN3CCOCC3)sc2n1
35.5%: viability [5, 16]
inactive: Her2 level [2] 89.5% | viability [3] 98% | viability [15] 64.1% | differential viability (reversal) ([5]; H69AR cells + 2 uM doxorubicin) 4.36% | inhibition [6] -4.53% | inhibition [7] -2.67% | growth inhibition [8] 4.33% | growth inhibition [9] 0.575% | viability increase [10] -4.85% | viability [12] 56.5% | inhibition [13] 1.51% | RAM network inhibition [14] 3.11%
39.8%: viability [5, 17]
98%: viability [1]

Cc1cc(/C=N/n2cnnc2)c(C)n1-c1cccc(Cl)c1
84%: viability [1]
65.9%: viability [5, 16]
86.4%: viability [5, 17]
inactive: Her2 level [2] 92% | viability [3] 84% | viability [4] 86.4% | differential viability (reversal) ([5]; H69AR cells + 2 uM doxorubicin) 20.5% | inhibition [6] -5.26% | inhibition [7] 3.83% | growth inhibition [8] -2% | growth inhibition [9] 22.7% | viability increase [10] -3.15% | viability [11] 83.7% | viability [12] 73.2% | inhibition [13] 2.75% | RAM network inhibition [14] 2.81%

FC(F)(F)COc1nc(N2CCCCC2)nc(N2CCNCC2)n1
inactive: viability [3] 82% | viability [15] 98.8% | viability [4] 92.3% | differential viability (reversal) ([5]; H69AR cells + 2 uM doxorubicin) 15% | inhibition [6] -4.86% | inhibition [7] -4% | growth inhibition [8] 4.64% | growth inhibition [9] -3.79% | viability increase [10] -3.4% | viability [11] 85.5% | viability [12] 84.5% | inhibition [13] 0.78% | RAM network inhibition [14] -2.05%
77.4%: viability [5, 16]
92.3%: viability [5, 17]
